Compound activity as filed in PubChem.
12-LOX inh = ALOX12 (human) lipoxygenase inhibition. P18054. purified 12hLO, xylenol orange hydroperoxide absorbance. Potency, µM (doses to about 108 µM), for the others: at the highest dose activity change, negative = inhibition, actives largely listed as inhibitors. actives 1.1% (n = 580,000). AID 1671190; note: potency is the fitted concentration of half-maximal effect
Target sequence (P18054 whole entry, looked up): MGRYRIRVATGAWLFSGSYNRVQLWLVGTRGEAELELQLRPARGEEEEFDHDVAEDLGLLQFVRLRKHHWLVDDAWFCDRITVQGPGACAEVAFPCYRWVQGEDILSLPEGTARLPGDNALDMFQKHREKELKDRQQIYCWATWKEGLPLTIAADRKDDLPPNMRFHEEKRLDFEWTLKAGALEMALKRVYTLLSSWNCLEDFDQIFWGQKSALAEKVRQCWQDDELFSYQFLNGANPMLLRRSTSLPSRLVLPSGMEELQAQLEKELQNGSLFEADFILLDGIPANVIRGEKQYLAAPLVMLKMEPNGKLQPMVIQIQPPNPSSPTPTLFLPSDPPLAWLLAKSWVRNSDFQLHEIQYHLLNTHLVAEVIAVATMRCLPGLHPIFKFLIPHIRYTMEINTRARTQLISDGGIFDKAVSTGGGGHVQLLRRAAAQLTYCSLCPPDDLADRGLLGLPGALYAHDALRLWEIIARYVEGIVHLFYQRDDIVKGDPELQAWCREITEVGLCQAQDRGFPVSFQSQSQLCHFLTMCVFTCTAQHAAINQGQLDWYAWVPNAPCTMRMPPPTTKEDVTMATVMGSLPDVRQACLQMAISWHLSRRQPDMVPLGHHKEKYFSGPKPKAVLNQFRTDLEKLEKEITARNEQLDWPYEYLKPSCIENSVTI
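Purified human 12hLO at 150 nM in 25 mM Hepes, 0.01% Triton X-100, pH 7.0, preincubated 15 min at room temperature with compound. Reaction started with 40 uM arachidonic acid, 30 min at room temperature. Hydroperoxide measured by Fe-xylenol orange, 573/405 nm absorbance ratio.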
TDP1 cell noCPT = qHTS for Inhibitors of human tyrosyl-DNA phosphodiesterase 1 (TDP1): qHTS in cells in absence of CPT; Potency, µM (titrated, usually from 46.2 µM), without a hit: top-dose activity change, negative = growth inhibition, usual class: inhibitors; DT40 Tdp1-/- hTDP1 cells, no CPT, ATP luminescence, 48 h; actives 15% (n = 420,000); note: potency is the fitted concentration of half-maximal effect; nearly all actives have a fitted effect of over 55% in size
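No-CPT arm: Tdp1-/-;hTDP1 DT40 cells (400/well) plus compounds, incubated ≥48 hr at 37 °C. Readout CellTiter-Glo luminescence.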
HT1080 IDH1KD tx = toxicity to HT-1080 IDH1 knockdown cells (counter line) | Potency, µM (doses to about 46.1 µM), for the others: at the top dose activity, negative = toxicity, usual class: cytotoxic | HT-1080 IDH1 knockdown viability, ATP luminescence, 48 h | actives 2% (n = 360,000) | AID 686971;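 note: potency is the fitted concentration of half-maximal effect; 0% = DMSO wells and -100% = cell-free medium wells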
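% activity derives from luminescence (CellTiter-Glo), normalised to DMSO and no-cell wells. HT-1080-IDH1KD cells, 750/well, had 48 h compound exposure at 37 °C.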
HT1080-NT tox = kills 2HG-producing HT-1080-NT fibrosarcoma cells; actives 1.6% (n = 360,000); AID 686970; Potency, µM (titrated, usually from 46.1 µM), for the others: at the top dose activity, negative = less viability, hits mostly cytotoxic; HT-1080-NT fibrosarcoma viability, CellTiter-Glo ATP luminescence, 48 h;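 note: NT is the 2HG producing partner of a matched IDH1 knockdown line; potency is the fitted concentration of half-maximal effect; 0% = DMSO-treated cells and -100% = media-only wells without cells; nearly all actives have a fitted effect of over 55% in size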
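Viability of the 2HG-overproducing fibrosarcoma line after 48 hours of compound exposure at 37 degrees C was determined by luminescence with CellTiter-Glo, and concentration-effect curves were then fitted and categorized.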
IL1B secr inh = blocks inflammasome-driven IL-1 beta release. THP-1 LPS/ATP IL-1B secretion, AlphaLISA, 16 h; stronger effect = lower value. activity change, % at 57.5 µM. actives 4.7% (n = 360,000); in the data active = activity change below about -50%; inconclusive = mostly about -30% to -49%
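Secreted IL-1B measured by AlphaLISA bead assay after 16 h compound exposure of THP-1 cells; compounds (final up to 57.5 uM) added 1 h before LPS (250 ng/mL) and ATP (1.25 mM) stimulation; lower signal means less secretion.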
DT40 TDP1 CPT = growth inhibition of DT40 Tdp1-/-;hTDP1 cells with camptothecin (screen for TDP1 inhibitors); actives 12% (n = 420,000); chicken DT40 Tdp1-/-;hTDP1 cells + 20 nM CPT, ATP luminescence, 48 h; Potency, µM (highest dose often 46.2 µM), without a hit: at the highest dose activity change, negative = growth inhibition, most hits filed as inhibitors; note: potency is the fitted concentration of half-maximal effect; nearly all actives have a fitted effect of over 55% in size
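Chicken DT40 Tdp1-/- cells stably complemented with human TDP1 were seeded at 400 cells/well in medium containing 20 nM camptothecin, exposed to pin-transferred compounds, and grown at 37 °C for at least 48 hr. Viability was read as ATP luminescence.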
Numbers without * were called inactive; [ ] = remark or other dose. Only a selection was taken, and hits are over-represented in it overall. Unless noted, calls come from the whole dose curve; as a rule, active = well fitted curve in the direction sought with a large enough effect; inconclusive = small, poorly fitted or top-dose-only effect, or another doubt; inactive = no such curve, though single readings can be large; an effect the other way counts as inactive or inconclusive. Unless noted, % is set by controls: 0 for no effect and ±100 for the full control effect.

COc1ccc2cc(S(=O)(=O)N3CCCCC3)ccc2c1S(=O)(=O)N1CCCCC1 was read as 12-LOX inh 0%, TDP1 cell noCPT inconclusive, HT1080 IDH1KD tx -1%, HT1080-NT tox -1%, IL1B secr inh -14 and DT40 TDP1 CPT 21µM*.
`CCNc1nc(Nc2ccc(C)c(Cl)c2)c2cnn(C)c2n1` gave 12-LOX inh -7%, TDP1 cell noCPT 1.6µM*, HT1080 IDH1KD tx -15%, HT1080-NT tox -8%, IL1B secr inh -11 and DT40 TDP1 CPT 18µM*.
For CC(=O)c1c(C(C)=O)c(C)n(-c2nc(-c3ccc(Br)cc3)c(C)s2)c1C the results were 12-LOX inh -10%, TDP1 cell noCPT 16µM*, HT1080 IDH1KD tx -15%, HT1080-NT tox -6%, IL1B secr inh -28 and DT40 TDP1 CPT 18µM*.
For COc1ccc(OC)c(NS(=O)(=O)c2ccc(N3CCCC3=O)cc2)c1 the results were 12-LOX inh 0%, TDP1 cell noCPT 0.37µM*, HT1080 IDH1KD tx 0.52µM*, HT1080-NT tox 0.52µM*, IL1B secr inh 63 and DT40 TDP1 CPT 0.52µM*.
Screening COC(=O)c1ccccc1NC(=O)c1ccc(COc2ccccc2)o1 returned 12-LOX inh inconclusive, TDP1 cell noCPT inconclusive, HT1080 IDH1KD tx 2%, HT1080-NT tox -4%, IL1B secr inh -4 and DT40 TDP1 CPT inconclusive.
Screening CC(=O)Nc1cccc(-c2ccnc3c2CC(C)(C(=O)Nc2ccc(Cl)c(C(F)(F)F)c2)O3)c1 (stereo not given) returned 12-LOX inh -5%, TDP1 cell noCPT 13µM*, HT1080 IDH1KD tx 23µM*, HT1080-NT tox inconclusive, IL1B secr inh -67* and DT40 TDP1 CPT 10µM*.
Screening CCC(c1nnnn1CC1CCCO1)N(CCCO)Cc1cc2cccc(C)c2[nH]c1=O (stereo not given) returned 12-LOX inh -10%, TDP1 cell noCPT -20%, HT1080 IDH1KD tx -1%, HT1080-NT tox -7%, IL1B secr inh 25 and DT40 TDP1 CPT inconclusive.
Screening Cc1ccc(CCNC(=O)C2CCCN(C(=O)c3cc4sccc4n3C)C2)cc1 (stereo not given) returned 12-LOX inh 18%, TDP1 cell noCPT inconclusive, HT1080 IDH1KD tx -21%, HT1080-NT tox 0%, IL1B secr inh -26 and DT40 TDP1 CPT -29%.
For Clc1ccc(CSc2nnc(-c3ccccn3)n2Cc2cccs2)cc1Cl the results were 12-LOX inh 9%, TDP1 cell noCPT 18µM*, HT1080 IDH1KD tx inconclusive, HT1080-NT tox inconclusive, IL1B secr inh 0 and DT40 TDP1 CPT inconclusive.
O=C(CC1C(=O)NCCN1Cc1ccccc1)NCc1nc(C2CC2)no1 (stereo not given) was read as 12-LOX inh 23%.
For CC(C)(CNC(=O)CO/N=C1/C=C2CCC3C(C(O)C[C@@]4(C)C3CC[C@]4(O)C(=O)CO)[C@@]2(C)CC1)C(O)C(=O)O (stereo not given in full) the results were 12-LOX inh 0%, TDP1 cell noCPT -20%, HT1080 IDH1KD tx inconclusive, HT1080-NT tox 18%, IL1B secr inh inconclusive and DT40 TDP1 CPT -9%.
`CC(NC(=O)Nc1cccc(Cl)c1)C(c1cccs1)N1CCCC1` (stereo not given) gave 12-LOX inh -12%, TDP1 cell noCPT inconclusive, HT1080 IDH1KD tx -1%, HT1080-NT tox -5%, IL1B secr inh -54* and DT40 TDP1 CPT -5%.
Screening CC(=O)c1ccc(N2CCN(C(=O)c3ccc(Br)cc3)CC2)c(F)c1 returned 12-LOX inh 0%, TDP1 cell noCPT 13µM*, HT1080 IDH1KD tx -3%, HT1080-NT tox -7%, IL1B secr inh -3 and DT40 TDP1 CPT 9.2µM*.
Screening Cc1ccc2[nH]c(=O)c(CN(CCCN3CCOCC3)C(=O)Nc3ccc(Cl)cc3)cc2c1 returned 12-LOX inh 34%, TDP1 cell noCPT 16µM*, HT1080 IDH1KD tx 0%, HT1080-NT tox 11%, IL1B secr inh -2 and DT40 TDP1 CPT 15µM*.
`CCCCn1c2c(c(=N)c3c1CCC3)CCC2` gave 12-LOX inh 0%, TDP1 cell noCPT 4.6µM*, HT1080 IDH1KD tx -18%, HT1080-NT tox -17%, IL1B secr inh -3 and DT40 TDP1 CPT 6.5µM*.
Screening CCOCCN1C(=O)COC[C@@H]1[C@H](O)c1ccc(NC(=O)CC(C)(C)C)cc1 returned 12-LOX inh 15%[176 µM].
Cc1nonc1C(=O)N/N=C/c1ccc([N+](=O)[O-])o1 was read as 12-LOX inh -13%, TDP1 cell noCPT 18µM*, HT1080 IDH1KD tx inconclusive, HT1080-NT tox -30%, IL1B secr inh -1 and DT40 TDP1 CPT 5.8µM*.
For CCOC(=O)c1ccc(N2C(=O)Cc3cc(OC)c(OC)cc3C2c2ccc(OC)cc2)cc1 (stereo not given) the results were 12-LOX inh 2%.
`O=c1/c(=C\c2cccn2-c2ccccc2)sc2nc3ccccc3n12` gave 12-LOX inh -18%, TDP1 cell noCPT inconclusive, HT1080 IDH1KD tx 17%, HT1080-NT tox inconclusive, IL1B secr inh 1 and DT40 TDP1 CPT inconclusive.
Screening COc1ccc(-c2ccc(/C=N/NC(=O)c3cccnc3)o2)c([N+](=O)[O-])c1 returned 12-LOX inh -3%, TDP1 cell noCPT 16µM*, HT1080 IDH1KD tx 8%, HT1080-NT tox 0%, IL1B secr inh -8 and DT40 TDP1 CPT inconclusive.
`CN1CCN(CCOCCOc2c(Cl)cc(Cl)cc2Cl)CC1` gave 12-LOX inh inconclusive, TDP1 cell noCPT 16µM*, HT1080 IDH1KD tx -16%, HT1080-NT tox inconclusive, IL1B secr inh -8 and DT40 TDP1 CPT inconclusive.
For Nc1cc(N)nc(SCC(=O)c2ccc3c(c2)NC(=O)CO3)n1 the results were 12-LOX inh -4%, TDP1 cell noCPT -15%, HT1080 IDH1KD tx 0%, HT1080-NT tox -6%, IL1B secr inh -1 and DT40 TDP1 CPT -1%.
`COc1cc(/C=C/C(=O)OC(C)C(=O)c2ccccc2)ccc1OCC#N` (stereo not given) gave 12-LOX inh 15%.
Screening COC(=O)CCC(=O)OC1(C)C(=O)C2=CN(Cc3ccc(OC)cc3)C(c3ccc(OC)cc3)=CC2=C(Br)C1=O (stereo not given) returned 12-LOX inh inconclusive, TDP1 cell noCPT inconclusive, HT1080 IDH1KD tx -5%, HT1080-NT tox 5%, IL1B secr inh 0 and DT40 TDP1 CPT inconclusive.
